From PubChem BioAssay
The source made the active and inactive calls. Unless noted, the rule behind the calls is not given here.

Columns and labels:
[1] = resazurin metabolic signal in HepG2 cells – cell-based, resazurin fluorescence, 24 h, PK04 Diversity Set, profiling panel (AID 1172); conditions: HepG2 viability, higher = more signal; note: test concentration not given here
[2] = budding yeast growth changes without added modifier – OD600, strain BY4716, 24 h, basal condition, primary screen (AID 1173); conditions: S. cerevisiae BY4716 growth, OD600, 24 h; higher = more signal, called active from +8 up or from −8 down
[3] = viability profiling in MM1S myeloma cells – cell-based, resazurin fluorescence, basal, 24 h, PK04 Diversity Set, profiling panel (AID 1174); conditions: higher = more signal, called active from +8 up or from −8 down;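 note: MM1S multiple myeloma cell line; test concentration not given here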
[4] = target: Dihydroorotate dehydrogenase (quinone), mitochondrial (Plasmodium falciparum (isolate 3D7)) (UniProt Q08210); experiment: inhibition of P. falciparum DHODH – biochemical, C-terminal His tag, absorbance 600 nm, primary screen (AID 1175); conditions: PfDHODH enzyme, DCIP absorbance 600 nm; higher = more signal, called active from +8 up or from −8 down;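 note: recombinant parasite enzyme with a five histidine tag at its C terminus; test concentration not given here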
[5] = inhibition of PAO1 biofilm formation – strain PAO1, LB-PBS medium, absorbance 600 nm, primary screen (AID 1176); note: test concentration not given here; conditions: P. aeruginosa PAO1 growth/biofilm, A600, 12 h; higher = more signal
[6] = growth modulation of vineyard yeast isolate – strain RM11-1a, OD600, basal, 24 h, primary screen (AID 1177);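 note: cultures grown under basal conditions with no added stressor; test concentration not given here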; conditions: S. cerevisiae RM11-1a growth, OD600, 24 h; higher = more signal, called active from +8 up or from −8 down
[7] = growth of efflux-deficient E. coli DRC39 – strain DRC39, OD650, 24 h, E. coli filamentation inducers, primary screen (AID 1178);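 note: growth measured as culture turbidity by optical density at 650 nm; test concentration not given here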; conditions: E. coli DRC39 acrAB, higher = more signal, called active from +8 up or from −8 down
[8] = growth of efflux-deficient E. coli DRC39 – strain DRC39, OD650, 48 h, E. coli filamentation inducers, primary screen (AID 1179);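 note: screen aims at cell division blockers that make cells filament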; conditions: E. coli DRC39 delta-acrAB growth, higher = more signal, called active from +8 up or from −8 down
[9] = viability profiling in RPMI8226 myeloma cells – cell-based, resazurin fluorescence, basal, 24 h, PK04 Diversity Set, profiling panel (AID 1180); conditions: higher = more signal;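 note: RPMI8826 multiple myeloma cell line at 5000 cells per well; test concentration not given here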
[10] = target: E3 ubiquitin-protein ligase XIAP (Homo sapiens) (UniProt P98170); experiment: small molecules binding XIAP protein – biophysical, small-molecule microarray, fluorescence 635 nm, primary screen (AID 1181); conditions: higher = more signal;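 note: score merges 667 nm emission and signal to noise over triplicate slides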
E3 ubiquitin-protein ligase XIAP (Homo sapiens), sequence (P98170 whole entry, looked up): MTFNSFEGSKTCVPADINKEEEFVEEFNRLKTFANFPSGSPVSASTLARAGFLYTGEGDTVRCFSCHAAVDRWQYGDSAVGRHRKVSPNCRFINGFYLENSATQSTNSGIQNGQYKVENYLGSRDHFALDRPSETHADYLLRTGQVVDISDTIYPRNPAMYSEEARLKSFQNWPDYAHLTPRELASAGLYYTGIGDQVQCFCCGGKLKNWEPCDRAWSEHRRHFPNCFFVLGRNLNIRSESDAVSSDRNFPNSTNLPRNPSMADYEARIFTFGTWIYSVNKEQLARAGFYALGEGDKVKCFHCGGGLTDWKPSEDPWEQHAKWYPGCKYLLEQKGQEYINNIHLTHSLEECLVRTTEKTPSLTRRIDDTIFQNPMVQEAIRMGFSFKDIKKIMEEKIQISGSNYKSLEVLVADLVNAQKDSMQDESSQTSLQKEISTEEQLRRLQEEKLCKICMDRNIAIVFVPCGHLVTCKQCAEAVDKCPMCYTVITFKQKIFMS

Dihydroorotate dehydrogenase (quinone), mitochondrial (Plasmodium falciparum (isolate 3D7)), sequence (Q08210 whole entry, looked up): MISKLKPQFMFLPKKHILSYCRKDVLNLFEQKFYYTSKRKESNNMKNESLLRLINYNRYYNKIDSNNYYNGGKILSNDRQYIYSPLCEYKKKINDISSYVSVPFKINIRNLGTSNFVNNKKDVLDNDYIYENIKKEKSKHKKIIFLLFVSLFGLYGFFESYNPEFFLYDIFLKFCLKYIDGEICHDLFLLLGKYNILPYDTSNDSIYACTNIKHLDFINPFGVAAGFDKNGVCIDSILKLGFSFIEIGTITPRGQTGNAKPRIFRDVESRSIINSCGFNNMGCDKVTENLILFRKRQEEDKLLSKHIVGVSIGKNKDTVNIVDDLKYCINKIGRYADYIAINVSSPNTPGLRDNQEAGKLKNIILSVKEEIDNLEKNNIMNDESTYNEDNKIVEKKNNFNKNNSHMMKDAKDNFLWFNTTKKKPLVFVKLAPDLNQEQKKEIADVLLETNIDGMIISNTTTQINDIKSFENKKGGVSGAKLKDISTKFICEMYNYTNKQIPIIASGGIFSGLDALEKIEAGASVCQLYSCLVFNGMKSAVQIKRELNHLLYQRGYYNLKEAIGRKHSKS

Compound | z-score [1] | z-score [2] | z-score [3] | composite z-score [4] | z-score [5] | z-score [6] | z-score [7] | z-score [8] | z-score [9] | composite z-score [10]
O=C(NCc1ccc(F)cc1)[C@H]1C[C@H]2C(=O)N3CCC[C@H]3C(=O)N2[C@H]1c1ccc(O)cc1 | -0.388 | -0.542 (inactive) | 0.698 (inactive) | -1.47 (inactive) | 2.39 (inactive) | -0.795 (inactive) | 0.639 (inactive) | -0.545 (inactive) | 0.379 | 0.33
Cc1ccc(S[C@]2(C(=O)NCC(F)(F)F)CC(=O)N(Cc3ccccc3C(F)(F)F)[C@@H]2c2ccc(CO)cc2)cc1 | -0.12 | 0.0386 (inactive) | -0.383 (inactive) | -0.631 (inactive) | 0.568 (inactive) | -0.404 (inactive) | 0.334 (inactive) | 0.2 (inactive) | -0.754 | 0.0256
CC(C)C(O)C1C=CC2C(=O)NC(=O)C2N1Nc1ccccn1 (stereo not given) | -0.984 | 0.754 (inactive) | -1.69 (inactive) | 0.48 (inactive) | 0.612 (inactive) | 0.696 (inactive) | -1.03 (inactive) | 0.125 (inactive) | -1.23 | 0.106
C=C(C)[C@@H]1CC=C(C(O)C2C=CC3C(=O)N(c4ccccc4)C(=O)C3N2Nc2ccc([N+](=O)[O-])cc2)CC1 (stereo not given in full) | -0.783 | 0.139 (inactive) | -0.66 (inactive) | 1 (inactive) | 0.741 (inactive) | 0.526 (inactive) | -1.17 (inactive) | -1.37 (inactive) | -0.204 | -0.0848
Cc1ccc(S[C@]2(C(=O)NCc3ccccc3)CC(=O)N(Cc3ccccc3C(F)(F)F)[C@@H]2c2ccc(CO)cc2)cc1 | -0.704 | -0.359 (inactive) | 0.103 (inactive) | -1.27 (inactive) | 0.416 (inactive) | -1.38 (inactive) | 0.57 (inactive) | 1.46 (inactive) | -0.307 | 0.109
CN(C)CCCCNC(=O)[C@H]1C[C@H]2C(=O)N3CCC[C@H]3C(=O)N2[C@H]1c1cccc(OCCO)c1 | -0.0329 | 0.949 (inactive) | 0.299 (inactive) | 0.483 (inactive) | 0.202 (inactive) | 1.76 (inactive) | -0.0332 (inactive) | -0.536 (inactive) | -0.116 | 0.906
